Screens deposited in PubChem BioAssay by National Center for Advancing Translational Sciences (NCATS).
Compounds with a hit are over-represented: about 0.49% of the library has one in this group of screens.
Epigenetic derep: derepresses silenced GFP reporter in murine cells | murine LDR cells, GFP reporter derepression, 30 h | Potency, µM (series often up to 53.9 µM), for inactives: at the highest dose GFP activation, actives largely listed as activators | 0.2% of 280,000 active; further: potency means the concentration at half of the fitted maximal effect; % of control where 0% means no effect; nearly all actives have a fitted effect of over 60% in size
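Murine LDR cells carrying a silenced, genomically integrated CMV-driven GFP reporter were exposed to compound for 30 hours at 37 C. After PBS washes, GFP-positive cells (20–120 um objects) were counted by laser-scanning microplate cytometry.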
Vif-A3F inh: inhibitors of Vif-A3F interaction; 0.2% of 390,000 active; Potency, µM (doses to about 46.1 µM), without a hit: at the highest dose activity, negative = active; HeLa A3F-eYFP + Vif (tagged APOBEC3F with the HIV-1 protein that degrades it), YFP fluorescence increase; further: potency means the concentration at half of the fitted maximal effect; % of control where 0% means no effect; nearly all actives have a fitted effect of over 65% in size
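HeLa cells stably expressing Vif plus C-terminally eYFP-tagged A3F were seeded, incubated overnight at 37 deg C, dosed with compound, incubated overnight again at 37 deg C. Yellow fluorescence (Ex 488/Em 500-530) reported blocked Vif-mediated A3F-eYFP degradation.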
Apoferritin bind: candidate novel general anesthetic via apoferritin binding; apoferritin/1-aminoanthracene competitive binding, fluorescence; Potency, µM (series often up to 77.5 µM), inactives show at the top dose activity change, negative = displacement, usual class: inhibitors; 0.074% of 350,000 active; AID 485281; further: potency means the concentration at half of the fitted maximal effect; on the % scale 0 is the no-effect control and ±100 the full control effect; nearly all actives have a fitted effect of over 20% in size
Target sequence (P02791 2-175 limits assumed): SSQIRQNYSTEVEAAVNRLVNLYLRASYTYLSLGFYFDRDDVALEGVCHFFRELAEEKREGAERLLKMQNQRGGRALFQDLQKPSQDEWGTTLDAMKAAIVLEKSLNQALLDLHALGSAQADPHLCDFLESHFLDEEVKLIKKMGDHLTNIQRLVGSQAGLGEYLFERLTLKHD
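Read-out: endpoint 1-AMA fluorescence, excitation 380 nm and emission 535 nm, after compounds sit 10 min at room temperature with 10 uM horse-spleen apoferritin in 50% saturated 1-AMA/PBS. Values come from four-parameter Hill fits.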
LDHA block: LDHA (human) enzyme inhibition; 0.15% of 480,000 active; AID 1347041; purified LDHA, NADH/diaphorase-resazurin fluorescence; hits give low values; P00338; activity change, % (values are at about 110 or 230 µM); in the data active means activity change below about -30%; inconclusive means mostly about -25% to -30%;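 further: plate controls were DMSO wells for no effect and wells without enzyme for full effect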
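Human LDH5 (2 nM) was incubated with 0.06 mM NADH and 0.2 mM pyruvate for 5 min at room temperature in Tris pH 7.4. Remaining NADH was coupled through diaphorase/resazurin, and resorufin fluorescence was read at 0 and 20 min.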
Vif-APOBEC3G blk: Vif-A3G binding inhibition; 0.076% of 410,000 active; Potency, µM (series often up to 46.1 µM), for the others: at the highest dose activity, negative = active, actives largely listed as inhibitors; AID 602310; HeLa A3G-eYFP + Vif (tagged APOBEC3G with the HIV-1 protein that degrades it), YFP fluorescence, overnight; Q9HC16; further: potency means the concentration at half of the fitted maximal effect; on the % scale 0 is the no-effect control and ±100 the full control effect; nearly all actives have a fitted effect of over 60% in size
Target sequence (Q9HC16 whole entry, looked up): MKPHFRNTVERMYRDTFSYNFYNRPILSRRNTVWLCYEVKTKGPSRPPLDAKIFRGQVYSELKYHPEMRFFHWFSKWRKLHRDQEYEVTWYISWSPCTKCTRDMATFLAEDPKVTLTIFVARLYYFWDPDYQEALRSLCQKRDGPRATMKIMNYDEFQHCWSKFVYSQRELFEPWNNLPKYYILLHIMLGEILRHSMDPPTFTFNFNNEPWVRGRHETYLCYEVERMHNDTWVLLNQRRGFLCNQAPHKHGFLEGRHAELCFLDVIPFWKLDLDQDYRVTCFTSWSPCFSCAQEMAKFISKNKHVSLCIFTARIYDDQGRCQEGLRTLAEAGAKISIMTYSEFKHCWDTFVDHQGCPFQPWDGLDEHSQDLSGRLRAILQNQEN
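HeLa cells stably expressing Vif and C-terminally eYFP-tagged A3G, seeded overnight at 37 deg C, then exposed to compound by pintool overnight at 37 deg C. Rise in yellow fluorescence (Ex 488/Em 500-530, Acumen) marks blocked Vif-driven A3G degradation.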
Numbers without * were called inactive. Unless noted, the call rests on the fitted dose curve; in most records, active means well fitted curve in the direction sought with a large enough effect; inconclusive means small, poorly fitted or top-dose-only effect, or another doubt; inactive means no such curve, though single readings can be large; an effect the other way counts as inactive or inconclusive.

`CC(C)OC(=O)c1sc2nc(-c3ccccc3)ccc2c1N` gave Epigenetic derep -1.9%, Vif-A3F inh -14.8%, Apoferritin bind 0.7%, LDHA block -5.8 and Vif-APOBEC3G blk -7.9%.
COc1ccccc1C(=O)NCCC(=O)N1CCN(S(=O)(=O)c2ccc(Cl)cc2)CC1 was read as Vif-A3F inh -0.8%, LDHA block -3.2 and Vif-APOBEC3G blk -1.5%.
`CC(=O)N1c2ccc(S(=O)(=O)NCC3CCC(C(=O)Nc4ccc(F)cc4)CC3)cc2CC1C` (configuration not stated) gave Epigenetic derep -1.1%, Vif-A3F inh -9.4%, Apoferritin bind -6.3%, LDHA block 2.3 and Vif-APOBEC3G blk -3.8%.
Screening CC1(C)CC(=O)C(C=Nc2cc(C(=O)c3ccccc3)ccc2N)=C(O)C1 returned Epigenetic derep 7.6%, Vif-A3F inh 28.2µM*, Apoferritin bind inconclusive, LDHA block 3.1 and Vif-APOBEC3G blk -23.2%.
Screening Cc1nc2ccc(S(=O)(=O)NCC(=O)N(C)Cc3ccco3)cc2s1 returned Epigenetic derep 0.1%, Vif-A3F inh 5.1%, Apoferritin bind -3.3%, LDHA block -2.8 and Vif-APOBEC3G blk -0.3%.
`O=C(N/N=C/c1ccc(-c2ccc([N+](=O)[O-])cc2)o1)[C@H]1C[C@@H]1c1ccccc1` gave Epigenetic derep inconclusive, Vif-A3F inh 7.08µM*, Apoferritin bind -8.8%, LDHA block -0.3 and Vif-APOBEC3G blk -5.9%.
For O=C(CCN1C(=O)/C(=C/C=C/c2ccccc2)SC1=S)Nc1ccccn1 the results were Epigenetic derep 14.1µM*, Vif-A3F inh inconclusive, Apoferritin bind -4.6%, LDHA block 0.3 and Vif-APOBEC3G blk -8.8%.
O=C(O)/C=C/c1ccc(-c2cccc(Cl)c2)s1 was read as LDHA block -5.5.
Screening COc1cccc(/C(O)=C/c2nc3ccc(C(=O)NCCc4cccc(C)c4)cc3[nH]c2=O)c1 returned Epigenetic derep 14.1µM*, Vif-A3F inh inconclusive, Apoferritin bind -1.5%, LDHA block -4.2 and Vif-APOBEC3G blk 5.62µM*.
Screening CC(C)(c1ccccc1)c1ccc(OCCCNCCO)cc1 returned Epigenetic derep 0.7%, Vif-A3F inh -1.8%, Apoferritin bind 11.2µM*, LDHA block -12.3 and Vif-APOBEC3G blk 6.2%.
Screening CSc1ccc(CCNC(=O)Cn2ncc3c(=O)oc4ccc(C)cc4c32)cc1 returned Epigenetic derep -1.4%, Vif-A3F inh 6.9%, Apoferritin bind -10.5%, LDHA block -3.4 and Vif-APOBEC3G blk 3.9%.
`N#Cc1cc([N+](=O)[O-])ccc1NC(=O)COC(=O)C12CC3CC(CC(C3)C1)C2` gave Epigenetic derep -2.8% and Apoferritin bind 35.5µM*.
Cc1ccc(C(=O)NCC(=O)OCC(=O)c2ccc3c(c2)NC(=O)CO3)cc1C was read as Epigenetic derep -1.9%, Vif-A3F inh -12.0%, Apoferritin bind inconclusive, LDHA block -10.4 and Vif-APOBEC3G blk 0.5%.
For CCCCc1nc2ccccc2c(NC(=O)CN2CCCC2)c1CCC the results were Epigenetic derep -0.8%, Vif-A3F inh -1.3%, Apoferritin bind -8.2%, LDHA block -34.8* and Vif-APOBEC3G blk 0.9%.
O=C1S/C(=C\c2ccc(N3CCOCC3)o2)C(=O)N1Cc1c(F)cccc1Cl was read as Epigenetic derep 8.91µM*, Vif-A3F inh inconclusive, Apoferritin bind -13.3%, LDHA block 19.7 and Vif-APOBEC3G blk inconclusive.
O=C(COC(=O)C12CC3CC(CC(O)(C3)C1)C2)Nc1ccccc1OC(F)F was read as Epigenetic derep -0.4%, Vif-A3F inh 1.8%, Apoferritin bind inconclusive, LDHA block -0.3 and Vif-APOBEC3G blk -1.1%.
`CCOC(=O)c1ccccc1NC(=O)N(C(C)C)C1CCN(C(C)=O)CC1` gave Epigenetic derep -1.8%, Vif-A3F inh -6.9%, Apoferritin bind -17.6%, LDHA block -2.9 and Vif-APOBEC3G blk -0.1%.
For CCn1cc(CNC(=O)c2cc(-c3ccc(C)cc3)nc3ccc(Br)cc23)c(C)n1 the results were Epigenetic derep 15.8µM*, Vif-A3F inh inconclusive, Apoferritin bind -14.0%, LDHA block -5.4 and Vif-APOBEC3G blk -21.5%.
CCN=C1S/C(=C\c2ccc(N3CCOCC3)cc2C)C(=O)N1CC was read as Epigenetic derep 0.0%, Vif-A3F inh inconclusive, Apoferritin bind -8.7%, LDHA block -9.5 and Vif-APOBEC3G blk inconclusive.
O=C(O)c1ccccc1/C=N/Nc1ccc(S(=O)(=O)N2CCOCC2)cc1[N+](=O)[O-] was read as Epigenetic derep 1.3%, Vif-A3F inh 0.3%, Apoferritin bind -4.9%, LDHA block -3.6 and Vif-APOBEC3G blk 6.31µM*.
Screening COc1ccc(-c2ccc3c(c2)S(=O)(=O)c2cccc(C(=O)NCc4ccccc4Cl)c2C3=O)cc1OC returned Vif-A3F inh 5.7%, LDHA block -3.2 and Vif-APOBEC3G blk -2.7%.
For c1ccc(-c2n[nH]c(-c3ccccn3)n2)nc1 the results were Epigenetic derep 0.9%, Vif-A3F inh 0.7%, Apoferritin bind 2.2%, LDHA block 5.5 and Vif-APOBEC3G blk 0.2%.
`O=C(CCN1C(=O)/C(=C/C=C/c2ccccc2)SC1=S)Nc1cccnc1` gave Epigenetic derep 2.0%, Vif-A3F inh -5.4%, Apoferritin bind -18.2%, LDHA block -1.3 and Vif-APOBEC3G blk -16.7%.
Screening COc1cc(N2CCCC2)c(OC)cc1/C=c1/sc2nc3ccccc3n2c1=O returned Epigenetic derep 2.82µM* and Apoferritin bind -11.1%.
Screening COc1ccc(C(=O)c2sc3nc4c(c(C(F)(F)F)c3c2N)CN(C(C)=O)CC4)cc1OC returned Epigenetic derep 4.1%, Vif-A3F inh 22.4µM*, Apoferritin bind -9.9%, LDHA block 2.8 and Vif-APOBEC3G blk inconclusive.
For COc1ccc2cc(C(=O)C3CCCN(Cc4ccccn4)C3)ccc2c1 (configuration not stated) the results were Epigenetic derep 1.1%, Vif-A3F inh 28.2µM*, Apoferritin bind 0.1%, LDHA block 0.4 and Vif-APOBEC3G blk -6.8%.
`CCCNC(=O)c1cc(C)nc2ccccc12` gave LDHA block 3.1.
For N#Cc1cc2ccccc2nc1SCC(=O)Nc1ccccc1N1CCOCC1 the results were Epigenetic derep -0.9%, Vif-A3F inh 25.1µM*, Apoferritin bind -10.4%, LDHA block -0.9 and Vif-APOBEC3G blk inconclusive.
O=C(N/N=C/c1ccc(-c2cccc([N+](=O)[O-])c2)o1)[C@H]1C[C@@H]1c1ccccc1 was read as Epigenetic derep 1.9%, Vif-A3F inh -12.0%, Apoferritin bind -6.6%, LDHA block -0.5 and Vif-APOBEC3G blk 1.3%.
For CCn1ccnc1CN1CCCC(C(=O)c2ccc3cc(OC)ccc3c2)C1 (configuration not stated) the results were Epigenetic derep 0.0%, Vif-A3F inh inconclusive, Apoferritin bind -16.7%, LDHA block 3.8 and Vif-APOBEC3G blk -0.2%.
For Fc1ccccc1N1CCN(CC2CC3C=CC2C3)CC1 (configuration not stated) the results were Epigenetic derep -1.5%, Vif-A3F inh -1.4%, Apoferritin bind -5.2%, LDHA block -6.7 and Vif-APOBEC3G blk -0.2%.
